# Bioassay records: PubChem, The Scripps Research Institute Molecular Screening Center
# TEAD-YAP inh: TEAD-YAP interaction inhibition | inhibition, % at 9.12 µM | 1.4% of 640,000 active | AID 1259422 | HEK-TIYL cells, TEAD-Gal4/YAP UAS-luciferase luminescence; in the data active means inhibition above about 32%
# MITF primary: human MITF inhibition, primary screen; O75030; AlphaScreen MITF homodimerization, bead proximity signal; inhibition, % at 2.6 µM; 0.91% of 650,000 active; AID 1259374; in the data active means inhibition above about 50%
# GPR151 activ: activators of human GPR151 | 1% of 650,000 active | activation, % at 11.2 µM | PathHunter beta-arrestin GPR151 cells, luminescence; in the data active means activation above about 4.9%
# Target sequence (Q8TDV0 whole entry, looked up): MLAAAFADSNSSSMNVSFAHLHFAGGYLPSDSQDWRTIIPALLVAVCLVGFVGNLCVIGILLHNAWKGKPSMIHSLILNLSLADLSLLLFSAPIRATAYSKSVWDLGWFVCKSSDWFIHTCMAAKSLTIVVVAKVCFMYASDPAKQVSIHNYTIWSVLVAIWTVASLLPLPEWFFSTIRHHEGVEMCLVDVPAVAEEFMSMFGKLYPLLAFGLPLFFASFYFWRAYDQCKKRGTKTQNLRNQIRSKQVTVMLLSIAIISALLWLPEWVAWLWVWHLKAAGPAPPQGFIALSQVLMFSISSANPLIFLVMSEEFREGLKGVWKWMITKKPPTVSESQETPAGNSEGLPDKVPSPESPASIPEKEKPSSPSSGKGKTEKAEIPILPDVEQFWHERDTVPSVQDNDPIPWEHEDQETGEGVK
# FBW7 activator: human FBW7 E3 ligase activation, primary screen; AlphaScreen FBW7–phospho-cyclin E peptide binding, activator screen; normalized activity (activation), % at 26.1 µM; 0.13% of 650,000 active; AID 1259310; in the data active means normalized activity above about 1.9%;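 further: purified mutant Fbw7 with reduced substrate affinity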
# MITF inh conf: confirmation of human MITF inhibitors; shares compounds with MITF primary; AlphaScreen MITF homodimerization, biotin/His-MITF beads; inhibition, % at 2.6 µM; 16% of 4,700 active; AID 1259372;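 active means inhibition above a cutoff derived from the DMSO control wells, cut at about 28% in these data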;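 further: inhibitors lower the bead chemiluminescence by keeping MITF from dimerizing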
# AlphaScreen DR: optically interferes with AlphaScreen signal in dose response; shares compounds with MITF primary; AlphaScreen optical interference counterscreen, cell-free; IC50, µM; 6% of 480 active; AID 1259373; call rule not given here
# AlphaScreen intf2: optically interferes with AlphaScreen signal; shares compounds with MITF primary; LysRS AlphaScreen counterscreen, signal interference, triplicate; inhibition, % at 2.6 µM; 7.6% of 4,700 active; AID 1259376;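 active means inhibition above a cutoff derived from the DMSO control wells, cut at about 30% in these data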
# Hits are given with their value; – = inactive; · = not tested or not shown. Only some compounds are listed: those with a hit (about 3.4% of all), similar ones and a draw of the others.
SMILES,TEAD-YAP inh,MITF primary,GPR151 activ,FBW7 activator,MITF inh conf,AlphaScreen intf2,others
O=C1c2c(O)ccc(O)c2C(=O)c2c(O)ccc(O)c21,–,–,–,–,·,·,
COC(=O)CSc1nnc(-c2ccco2)n1Cc1ccco1,–,76,–,–,58,–,AlphaScreen DR=–
Cc1cc(NC(=O)CN2CCN(c3ccc(F)cc3)CC2)no1,–,54,–,–,–,–,
Nc1ccc(S(=O)(=O)N2CCOC3CCCCC32)cc1 (stereo not drawn),–,76,–,–,–,–,
CSCCC(NC(=O)/C(=C\c1ccc(Br)cc1)NC(=O)c1ccccc1)C(=O)O (stereo not drawn),–,–,–,–,·,·,
CCCN(CC1CCCO1)C(=O)CC1(c2ccccc2C)CC(=O)N(CCCOC)C1=O (stereo not drawn),–,–,–,–,·,·,
COc1ccc(C(=O)N/C(=C\c2cccc([N+](=O)[O-])c2)C(=O)Nc2cc(Cl)ccc2Cl)cc1Br,–,–,–,–,·,·,
CCN1CCN(CCCOc2ccc3c(c2)CCC3)CC1,–,61.2,–,–,–,–,
CCn1c2ccccc2c2cc(CN3CCN(Cc4cc(OC)c(OC)cc4[N+](=O)[O-])CC3)ccc21,–,82,–,–,–,–,
O=C(OCN1C(=O)c2ccccc2C1=O)c1cc2c(s1)CCC2,–,74.3,–,–,77.2,–,AlphaScreen DR=–
CN1CCN(CC(=O)c2c(-c3ccccc3)n(C)c3ccccc23)CC1,–,57,–,–,–,–,
O=C(CCCC[C@@H]1SC[C@@H]2NC(=O)N[C@@H]21)NCCCC[C@H](NC(=O)CCN1C(=O)C=CC1=O)C(=O)O,·,124,–,·,124,101,
C/C(=N\NC(=O)c1cccc(Cl)c1)c1ccc([N+](=O)[O-])o1,–,–,–,–,·,·,
COc1cc(CN2CCN(C3CCN(Cc4ccccc4)CC3)CC2)cc(OC)c1O,–,62.9,–,–,–,–,
O=C(OCC1CCCN2CCCCC12)c1ccccc1 (stereo not drawn),–,–,–,–,·,·,
CCOc1ccccc1CN1CCC(N2CCCCCC2)CC1,–,78,–,–,–,–,
COc1ccc(-n2cc(C(=O)n3ccnc3)c3ccccc3c2=O)cc1,–,–,–,–,·,·,
CN(Cc1ccccc1)c1cc(-c2ccccn2)nc(-c2ccccn2)n1,40.1,79.1,–,–,37.2,81.3,
CC1=C/C(=N\N=C2\NC(=O)C(CC(=O)Nc3ccc(C(=O)O)cc3)S2)CC(C)(C)C1 (stereo not drawn),–,68,–,–,72,–,AlphaScreen DR=–
O=[N+]([O-])c1ccc(CN2CCN(CC3CC4C=CC3C4)CC2)cc1 (stereo not drawn),–,63,–,–,–,–,
CC(=O)CC(=O)NC(C)c1ccccc1 (stereo not drawn),–,–,–,–,·,·,
Cc1nc(-c2ccc3cnc(Nc4ccc(-n5cnc(N6CCOCC6)n5)cc4)nc3c2)n[nH]1,–,–,–,–,·,·,
CC(Sc1nc2ccccc2o1)C(=O)O (stereo not drawn),–,64,–,–,–,–,
CCc1ccc(OCC(=O)Nc2cccc(C)n2)c(Br)c1,–,–,–,–,·,·,
Cc1cc(NC(=O)c2ccc(Br)cc2)ccc1O,80.0,75.1,–,–,–,–,
SMILES,TEAD-YAP inh,MITF primary,GPR151 activ,FBW7 activator,MITF inh conf,AlphaScreen intf2,others
CC(C)C1Nc2c(C(=O)O)cccc2C2C=CCC21 (stereo not drawn),–,–,–,–,·,·,
Cn1c2c(c(=O)n(C)c1=O)C(c1ccc(C(F)(F)F)cc1)C1=C(CCCC1=O)N2 (stereo not drawn),–,–,–,–,·,·,
COc1cccc(CN2CCN(C3CCCCCC3)CC2)c1,–,58,–,–,–,–,
O=C1NC(=O)C(=Cc2ccccc2I)C(=O)N1,–,55,–,–,–,–,
Cc1cc(OCCN2CCNCC2)cc(C(C)C)c1,–,66,–,–,–,–,
c1ccc(OCCNc2nc(N3CCOCC3)nc3c2ncn3-c2ccccc2)cc1,–,–,–,–,·,·,
COc1ccc(OC)c(-n2c(CNC(=O)c3cccs3)nnc2SCC(=O)Nc2cccc(C)c2)c1,–,62,–,–,–,–,
COc1cccc(/C=N/NC(=O)c2cc(-c3ccco3)[nH]n2)c1O,–,–,–,–,·,·,
Cc1cc(Cl)cc(C)c1OCCOCCNC(C)C,–,51,–,–,–,–,
Cc1cc2oc3c(c(=O)c2cc1C)C(c1cccnc1)N(CCCN(C)C)C3=O (stereo not drawn),–,83,–,–,–,–,
O=C(N/N=C/c1cc(O)ccc1Br)c1ccncc1,77,114,–,–,120,100,
O=c1c2cn[nH]c2nc(SCc2cccc([N+](=O)[O-])c2)n1-c1ccc(Cl)cc1,–,–,–,–,·,·,
COc1cc(Nc2nc(Nc3ccc(NC(C)=O)cc3)c3ncn(C4CCCCC4)c3n2)cc(OC)c1OC,–,–,–,–,·,·,
CC(C)COC(=O)NC(Cc1c[nH]c2ccccc12)C(=O)N/N=C\c1ccncc1 (stereo not drawn),–,–,–,–,·,·,
CC(Sc1nc(-c2ccccc2)cc(C(F)(F)F)n1)C(N)=O (stereo not drawn),–,54,–,–,–,–,
O=C(NCc1cccnc1)c1cccc(-c2cccs2)c1,–,55,–,–,45,–,AlphaScreen DR=–
CC(=O)Nc1ccc(N/C(C)=C/C(=O)c2ccc(C)cc2)cc1,–,–,–,–,·,·,
COc1ccc(N2CCSC2)cc1,–,–,–,–,·,·,
COc1cc(CN2CCN(Cc3ccccc3Br)CC2)cc(OC)c1O,–,68.5,–,–,–,–,
CC1CCCC(N2CCN(C(=O)c3cccc(Cl)c3)CC2)C1 (stereo not drawn),–,51,–,–,–,–,
Cc1cc(C)nc(NS(=O)(=O)c2ccc(N3C(=O)C=CC3=O)cc2)n1,–,60.7,–,–,37.2,–,AlphaScreen DR=–
O=C(O)c1ccccc1-c1ccc(/C=C/[N+](=O)[O-])o1,–,80.6,–,–,73.4,–,AlphaScreen DR=–
CCN(CC)C(=O)CN1CCCC(c2ncncc2S(C)(=O)=O)C1 (stereo not drawn),–,63.5,–,–,–,–,
N#C/C(=C\c1c(Oc2ccccc2)nc2ccccn2c1=O)C(N)=O,–,–,–,–,·,·,
COc1cccc(CN2CCC(C(=O)NC3CCCCCC3)CC2)c1,–,65,–,–,–,–,
SMILES,TEAD-YAP inh,MITF primary,GPR151 activ,FBW7 activator,MITF inh conf,AlphaScreen intf2,others
COc1ccc(C2NC(=O)NC3=C2CCc2ccccc23)cc1[N+](=O)[O-] (stereo not drawn),–,–,–,–,·,·,
COc1ccc(C(=O)NC2CCCC(C)C2C)cc1OC (stereo not drawn),–,–,–,–,·,·,
Cc1cc(OCCCCN2CCN(C)CC2)ccc1[N+](=O)[O-],–,56,–,–,–,–,
Cc1cc(NC(=O)Cn2c(=O)oc3cc(Cl)ccc32)no1,–,–,–,–,·,·,
COC(=O)c1cc(CNCC(c2ccco2)N2CCCCC2)oc1C (stereo not drawn),–,76,–,–,–,–,
CCOC(=O)c1c(N)nc(Nc2nc(C)c3cc(OC)ccc3n2)nc1-c1ccccc1,–,–,–,–,·,·,
CS(=O)(=O)N1CCC(c2nc(-c3ccc(C(F)(F)F)cc3)no2)CC1,–,–,–,–,·,·,
O=C(O)CCC(=O)Nc1cccc(C(=O)O)c1,–,–,–,–,·,·,
CCCCC/C=C/C=C1/C(=O)C=C[C@@H]1C/C=C\CCCC(=O)O,·,–,–,·,·,·,
COc1ccc(N(C(=O)c2csnn2)C(C(=O)NC(C)(C)C)c2ccc(F)cc2)cc1 (stereo not drawn),–,–,–,–,·,·,
COc1ccc(NC(=O)c2cc(Cl)c(Cl)cc2C(=O)O)cc1,–,–,–,–,·,·,
COc1ccc(C(=O)C[n+]2cccc(Br)c2)cc1,–,–,–,–,·,·,
